Laboratory results from ChEMBL document CHEMBL1961873, “Compounds: GSK PKIS; Assays: Nanosyn kinase panel” (2012).

Key:
[1] = test system: Epidermal growth factor receptor (Homo sapiens), P00533 [T790M]; details: at 1 µM
[2] = test system: Epidermal growth factor receptor (Homo sapiens), P00533 [L858R,T790M]; details: at 0.1 µM
[3] = test system: Epidermal growth factor receptor (Homo sapiens), P00533 [L858R,T790M]; details: at 1 µM
[4] = biological target: Ephrin type-A receptor 2 (Homo sapiens) (UniProt P29317); details: at 0.1 µM
[5] = biological target: Ephrin type-A receptor 2 (Homo sapiens) (UniProt P29317); details: at 1 µM
[6] = biological target: T1, Ephrin type-A receptor 3 (Homo sapiens) (UniProt P29320); details: at 0.1 µM
T1 sequence (whole entry): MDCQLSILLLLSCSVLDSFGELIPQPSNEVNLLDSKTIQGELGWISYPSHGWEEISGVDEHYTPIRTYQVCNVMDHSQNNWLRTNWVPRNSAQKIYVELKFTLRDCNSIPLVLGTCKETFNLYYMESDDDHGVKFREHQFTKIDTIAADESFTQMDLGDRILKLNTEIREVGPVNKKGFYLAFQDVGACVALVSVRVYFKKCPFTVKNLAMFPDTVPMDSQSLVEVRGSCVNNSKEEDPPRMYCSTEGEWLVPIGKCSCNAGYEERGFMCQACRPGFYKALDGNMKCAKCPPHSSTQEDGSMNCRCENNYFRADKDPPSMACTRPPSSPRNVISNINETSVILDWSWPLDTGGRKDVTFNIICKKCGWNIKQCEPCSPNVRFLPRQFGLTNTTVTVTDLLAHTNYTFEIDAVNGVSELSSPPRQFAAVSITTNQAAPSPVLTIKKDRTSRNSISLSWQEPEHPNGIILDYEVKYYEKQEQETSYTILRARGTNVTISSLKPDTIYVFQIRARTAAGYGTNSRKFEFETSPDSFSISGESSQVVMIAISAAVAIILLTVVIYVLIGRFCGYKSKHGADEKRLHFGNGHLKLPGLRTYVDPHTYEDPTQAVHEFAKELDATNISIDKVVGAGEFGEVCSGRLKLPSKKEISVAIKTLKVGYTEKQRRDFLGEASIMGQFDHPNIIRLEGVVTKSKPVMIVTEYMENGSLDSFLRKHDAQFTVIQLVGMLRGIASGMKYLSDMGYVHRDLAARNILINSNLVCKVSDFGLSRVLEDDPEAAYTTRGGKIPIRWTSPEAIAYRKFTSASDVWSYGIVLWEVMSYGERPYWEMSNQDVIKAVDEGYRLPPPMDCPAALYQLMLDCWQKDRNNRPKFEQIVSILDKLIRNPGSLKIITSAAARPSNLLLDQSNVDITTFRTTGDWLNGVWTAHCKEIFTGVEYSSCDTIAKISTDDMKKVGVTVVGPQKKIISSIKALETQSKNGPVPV

[7] = biological target: T1, Ephrin type-A receptor 3 (Homo sapiens); details: at 1 µM
[8] = biological target: Ephrin type-A receptor 4 (Homo sapiens) (UniProt P54764); details: at 0.1 µM
[9] = biological target: Ephrin type-A receptor 4 (Homo sapiens) (UniProt P54764); details: at 1 µM
[10] = biological target: T2, Ephrin type-B receptor 2 (Homo sapiens) (UniProt P29323); details: at 0.1 µM;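 note: reported as mean inhibition of EPHB2, from the GSK PKIS dataset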
T2 sequence (whole entry): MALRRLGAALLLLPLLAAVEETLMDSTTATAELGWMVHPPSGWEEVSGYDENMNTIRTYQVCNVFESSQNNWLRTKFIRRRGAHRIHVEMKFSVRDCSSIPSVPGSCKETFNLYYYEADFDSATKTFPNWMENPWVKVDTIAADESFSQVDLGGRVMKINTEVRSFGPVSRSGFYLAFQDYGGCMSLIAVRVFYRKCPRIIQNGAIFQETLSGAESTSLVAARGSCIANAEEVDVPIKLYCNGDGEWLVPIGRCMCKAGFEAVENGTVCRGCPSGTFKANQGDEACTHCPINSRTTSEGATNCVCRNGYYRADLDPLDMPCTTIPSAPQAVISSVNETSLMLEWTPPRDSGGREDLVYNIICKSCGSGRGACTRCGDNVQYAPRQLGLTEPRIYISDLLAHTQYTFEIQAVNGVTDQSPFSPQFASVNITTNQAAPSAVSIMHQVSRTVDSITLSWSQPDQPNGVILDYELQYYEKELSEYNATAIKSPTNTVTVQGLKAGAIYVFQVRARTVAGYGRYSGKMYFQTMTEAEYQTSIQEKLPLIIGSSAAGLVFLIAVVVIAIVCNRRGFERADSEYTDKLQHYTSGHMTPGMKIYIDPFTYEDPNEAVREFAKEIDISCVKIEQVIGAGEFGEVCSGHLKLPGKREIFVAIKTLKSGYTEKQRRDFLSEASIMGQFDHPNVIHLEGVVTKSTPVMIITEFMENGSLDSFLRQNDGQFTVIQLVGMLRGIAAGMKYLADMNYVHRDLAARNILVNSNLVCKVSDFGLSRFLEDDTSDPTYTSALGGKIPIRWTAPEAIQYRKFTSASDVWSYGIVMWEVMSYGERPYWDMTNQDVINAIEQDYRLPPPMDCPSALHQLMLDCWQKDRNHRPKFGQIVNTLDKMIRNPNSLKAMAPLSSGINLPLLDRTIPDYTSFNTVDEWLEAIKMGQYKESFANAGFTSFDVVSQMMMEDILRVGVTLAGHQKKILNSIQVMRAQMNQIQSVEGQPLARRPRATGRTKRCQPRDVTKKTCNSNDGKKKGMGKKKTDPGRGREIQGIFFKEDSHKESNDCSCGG

Sequence of Epidermal growth factor receptor (Homo sapiens), P00533 [L858R,T790M] (P00533 whole entry T790M/L858R, looked up): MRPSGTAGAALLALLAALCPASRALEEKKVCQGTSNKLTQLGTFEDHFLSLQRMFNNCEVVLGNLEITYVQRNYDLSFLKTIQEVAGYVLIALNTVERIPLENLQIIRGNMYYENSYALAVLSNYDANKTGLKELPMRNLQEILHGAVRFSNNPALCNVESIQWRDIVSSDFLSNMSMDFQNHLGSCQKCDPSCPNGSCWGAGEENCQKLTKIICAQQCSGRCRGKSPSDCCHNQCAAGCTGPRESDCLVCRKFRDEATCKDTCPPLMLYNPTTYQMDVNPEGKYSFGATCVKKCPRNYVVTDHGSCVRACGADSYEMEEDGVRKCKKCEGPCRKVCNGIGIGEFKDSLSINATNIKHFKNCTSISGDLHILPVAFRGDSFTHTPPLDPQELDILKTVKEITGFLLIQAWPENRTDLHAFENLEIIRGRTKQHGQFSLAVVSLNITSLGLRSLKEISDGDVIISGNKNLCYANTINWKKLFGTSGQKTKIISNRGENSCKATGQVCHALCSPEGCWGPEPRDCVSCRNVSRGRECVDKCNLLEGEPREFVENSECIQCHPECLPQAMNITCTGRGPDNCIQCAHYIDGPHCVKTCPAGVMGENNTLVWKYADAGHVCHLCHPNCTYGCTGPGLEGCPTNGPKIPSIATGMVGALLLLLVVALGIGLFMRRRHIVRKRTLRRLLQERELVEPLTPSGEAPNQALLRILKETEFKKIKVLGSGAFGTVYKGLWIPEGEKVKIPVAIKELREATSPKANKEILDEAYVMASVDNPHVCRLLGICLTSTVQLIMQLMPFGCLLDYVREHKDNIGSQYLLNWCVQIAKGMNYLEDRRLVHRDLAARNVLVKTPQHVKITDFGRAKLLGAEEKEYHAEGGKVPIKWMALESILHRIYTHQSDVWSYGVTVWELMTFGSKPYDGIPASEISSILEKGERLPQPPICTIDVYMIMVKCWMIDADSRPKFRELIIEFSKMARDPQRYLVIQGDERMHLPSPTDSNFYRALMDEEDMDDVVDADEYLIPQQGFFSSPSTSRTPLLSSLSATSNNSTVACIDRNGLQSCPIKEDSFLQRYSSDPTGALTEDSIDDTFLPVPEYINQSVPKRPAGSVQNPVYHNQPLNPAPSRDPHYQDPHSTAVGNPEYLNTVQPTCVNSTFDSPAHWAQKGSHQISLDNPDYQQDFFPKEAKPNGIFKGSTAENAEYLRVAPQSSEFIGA
Sequence of Ephrin type-A receptor 2 (Homo sapiens) (P29317 whole entry): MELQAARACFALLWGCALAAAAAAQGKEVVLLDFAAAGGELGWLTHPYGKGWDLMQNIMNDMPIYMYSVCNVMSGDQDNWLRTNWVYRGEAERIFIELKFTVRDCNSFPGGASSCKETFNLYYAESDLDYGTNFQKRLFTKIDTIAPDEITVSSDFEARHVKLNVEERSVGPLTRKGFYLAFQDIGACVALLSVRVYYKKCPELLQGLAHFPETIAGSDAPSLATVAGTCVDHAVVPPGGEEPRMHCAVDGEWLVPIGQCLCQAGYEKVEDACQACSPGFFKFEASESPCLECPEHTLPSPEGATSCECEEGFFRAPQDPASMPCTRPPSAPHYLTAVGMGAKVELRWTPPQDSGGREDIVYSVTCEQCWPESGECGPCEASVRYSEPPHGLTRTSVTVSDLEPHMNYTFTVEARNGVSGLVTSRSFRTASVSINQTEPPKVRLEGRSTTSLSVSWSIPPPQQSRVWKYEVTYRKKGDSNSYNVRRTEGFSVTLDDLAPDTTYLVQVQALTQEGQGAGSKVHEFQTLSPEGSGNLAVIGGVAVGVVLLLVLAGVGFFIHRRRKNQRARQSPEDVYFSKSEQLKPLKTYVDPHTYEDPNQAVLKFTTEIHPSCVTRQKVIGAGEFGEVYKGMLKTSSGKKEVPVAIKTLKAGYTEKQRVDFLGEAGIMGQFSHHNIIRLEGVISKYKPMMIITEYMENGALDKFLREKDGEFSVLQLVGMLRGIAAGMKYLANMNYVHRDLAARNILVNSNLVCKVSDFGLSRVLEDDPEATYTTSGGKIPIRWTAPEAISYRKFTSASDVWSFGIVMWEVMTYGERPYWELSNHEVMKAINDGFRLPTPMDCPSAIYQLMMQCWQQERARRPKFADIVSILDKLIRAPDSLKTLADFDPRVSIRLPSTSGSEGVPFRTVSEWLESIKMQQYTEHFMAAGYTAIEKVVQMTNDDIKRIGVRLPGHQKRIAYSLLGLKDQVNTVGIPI
Sequence of Epidermal growth factor receptor (Homo sapiens), P00533 [T790M] (P00533 whole entry T790M): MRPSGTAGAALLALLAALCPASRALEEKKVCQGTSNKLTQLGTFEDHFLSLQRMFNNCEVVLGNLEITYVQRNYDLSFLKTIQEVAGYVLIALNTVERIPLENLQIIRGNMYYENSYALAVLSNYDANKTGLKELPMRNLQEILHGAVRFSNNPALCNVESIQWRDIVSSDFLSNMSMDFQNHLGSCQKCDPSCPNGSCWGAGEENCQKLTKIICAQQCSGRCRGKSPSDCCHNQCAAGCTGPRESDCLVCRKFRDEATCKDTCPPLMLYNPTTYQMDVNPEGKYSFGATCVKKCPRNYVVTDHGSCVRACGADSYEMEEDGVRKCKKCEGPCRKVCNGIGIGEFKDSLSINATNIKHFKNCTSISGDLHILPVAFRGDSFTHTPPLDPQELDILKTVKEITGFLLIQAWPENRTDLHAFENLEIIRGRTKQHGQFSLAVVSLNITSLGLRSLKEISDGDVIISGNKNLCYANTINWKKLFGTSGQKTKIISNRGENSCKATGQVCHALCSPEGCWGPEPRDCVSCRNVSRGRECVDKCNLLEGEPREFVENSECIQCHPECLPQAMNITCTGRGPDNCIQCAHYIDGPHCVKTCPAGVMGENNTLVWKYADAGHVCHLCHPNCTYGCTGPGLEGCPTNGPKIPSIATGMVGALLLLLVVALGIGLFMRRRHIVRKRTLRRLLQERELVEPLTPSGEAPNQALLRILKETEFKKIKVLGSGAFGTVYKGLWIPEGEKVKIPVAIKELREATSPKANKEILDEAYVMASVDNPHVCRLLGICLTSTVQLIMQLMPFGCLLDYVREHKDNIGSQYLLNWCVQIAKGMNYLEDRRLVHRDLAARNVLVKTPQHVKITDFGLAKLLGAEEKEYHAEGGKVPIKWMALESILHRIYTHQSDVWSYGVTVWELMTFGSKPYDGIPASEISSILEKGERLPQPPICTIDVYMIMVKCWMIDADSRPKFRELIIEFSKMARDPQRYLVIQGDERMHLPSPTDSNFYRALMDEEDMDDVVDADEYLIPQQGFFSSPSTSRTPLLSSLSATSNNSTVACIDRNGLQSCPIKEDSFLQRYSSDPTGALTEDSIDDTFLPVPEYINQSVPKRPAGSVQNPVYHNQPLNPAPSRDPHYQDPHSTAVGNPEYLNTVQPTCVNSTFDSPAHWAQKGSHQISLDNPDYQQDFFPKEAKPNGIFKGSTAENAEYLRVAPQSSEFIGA
Sequence of Ephrin type-A receptor 4 (Homo sapiens) (P54764 whole entry): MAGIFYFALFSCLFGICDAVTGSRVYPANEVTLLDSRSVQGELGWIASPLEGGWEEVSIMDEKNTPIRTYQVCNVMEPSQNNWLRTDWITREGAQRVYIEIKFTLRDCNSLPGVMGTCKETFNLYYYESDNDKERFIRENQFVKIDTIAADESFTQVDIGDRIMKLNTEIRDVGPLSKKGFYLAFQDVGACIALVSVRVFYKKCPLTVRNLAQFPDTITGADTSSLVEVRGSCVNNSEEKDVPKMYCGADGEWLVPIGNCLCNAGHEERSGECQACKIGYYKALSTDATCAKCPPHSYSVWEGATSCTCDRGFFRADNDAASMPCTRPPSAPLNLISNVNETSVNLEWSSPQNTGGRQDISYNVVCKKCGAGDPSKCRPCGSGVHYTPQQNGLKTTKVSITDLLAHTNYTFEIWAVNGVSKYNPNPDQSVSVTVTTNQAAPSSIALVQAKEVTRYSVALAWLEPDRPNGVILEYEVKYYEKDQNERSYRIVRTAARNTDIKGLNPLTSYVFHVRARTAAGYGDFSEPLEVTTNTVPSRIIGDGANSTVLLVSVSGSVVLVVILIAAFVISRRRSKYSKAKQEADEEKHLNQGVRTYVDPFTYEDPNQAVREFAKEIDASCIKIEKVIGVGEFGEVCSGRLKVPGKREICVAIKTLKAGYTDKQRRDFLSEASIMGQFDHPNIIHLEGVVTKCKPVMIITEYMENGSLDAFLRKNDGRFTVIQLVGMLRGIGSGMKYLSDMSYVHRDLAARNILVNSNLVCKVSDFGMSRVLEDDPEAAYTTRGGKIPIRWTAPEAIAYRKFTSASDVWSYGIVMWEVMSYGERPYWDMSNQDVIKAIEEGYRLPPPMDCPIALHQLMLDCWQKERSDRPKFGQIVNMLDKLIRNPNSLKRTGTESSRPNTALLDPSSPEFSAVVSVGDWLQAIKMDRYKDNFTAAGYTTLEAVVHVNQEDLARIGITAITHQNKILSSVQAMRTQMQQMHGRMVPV

Row | Compound | inhibition [1] [%] | inhibition [2] [%] | inhibition [3] [%] | inhibition [4] [%] | inhibition [5] [%] | inhibition [6] [%] | inhibition [7] [%] | inhibition [8] [%] | inhibition [9] [%] | inhibition [10] [%]
1 | CS(=O)(=O)CCNCc1ccc(-c2ccc3ncnc(Nc4ccc(OCc5ccccc5)c(C(F)(F)F)c4)c3c2)o1 | 2.12 | 3.43 | 0.97 | 2.24 | 0.59 | 8.45 | 2.73 | 6.33 | 7.84 | 7.71
2 | COc1ccc2c(-c3ccnc(Nc4cccc(OC(F)(F)F)c4)n3)cnn2n1 | 3.37 | 2.65 | 2.88 | 1.21 | 2.29 | 6.89 | 7.93 | 11.3 | 24.1 | 5.72
3 | CCc1nn2ncccc2c1-c1ccnc(NC2CC2)n1 | 1.56 | -2.33 | 0.76 | 0.52 | 0.58 | 2.4 | 3.87 | 4.8 | 8.02 | -1.23
4 | Cc1cccc(Nc2ncc(-c3ccccc3)o2)c1 | 2.62 | -0.51 | 1.2 | 2.27 | 1.53 | 2.3 | 2.7 | 5.68 | 5.88 | 0.55
5 | Nc1ncc(-c2cccc(S(N)(=O)=O)c2)c2scc(-c3ccc(F)c(Cl)c3)c12 | 5.52 | 1.23 | 3.47 | 41 | 89.7 | 27.4 | 68.6 | 54.9 | 92 | 67.8
6 | CCN(CC)S(=O)(=O)c1ccc(OC)c(Nc2ncc(-c3ccccc3)o2)c1 | 2.04 | 0.39 | -0.47 | 4.36 | 2.14 | 2.4 | 2.35 | 9.54 | 13.8 | 5.55
7 | COc1ccc(-c2oc3ncnc(N)c3c2-c2ccc(NC(=O)Nc3cc(C(F)(F)F)ccc3F)cc2)cc1 | 3.03 | -0.45 | 7.47 | 87.9 | 95.7 | 82.1 | 87.1 | 87.3 | 87.6 | 85.7
8 | O=C(O[C@H]1CN[C@H](C#Cc2cc3ncnc(Nc4ccc(Cc5ccccc5)cc4)c3s2)C1)N1CCOCC1 | 10.5 | -1.96 | -1.31 | -0.49 | -1.09 | 2.25 | 3.5 | 3.73 | 5.5 | 7.69
9 | CC(C)COC(=O)c1ccc2c(c1)/C(=C/Nc1ccc(S(N)(=O)=O)cc1)C(=O)N2 | -2.28 | -2.38 | 3.71 | -3.29 | -3.24 | -2.74 | 0.31 | -1.11 | 1.79 | -3.84
10 | Fc1ccc(-c2nn3ncccc3c2-c2ccnc(Nc3ccc4c(c3)OCCO4)n2)cc1 | 63.8 | 45.5 | 88.1 | 2.48 | 14.4 | 7.69 | 18.2 | 17.1 | 55.5 | 34.3
11 | CNC(=O)c1cncc(/C=C/c2ccccc2Cl)c1 | 5.34 | 1.14 | -0.51 | 3.31 | 2.6 | 1.03 | 1.99 | 3.99 | 15 | -0.8
12 | Fc1ccc(-c2cc(-c3c[nH]nc3-c3ccccn3)ccn2)cc1 | 5.56 | -1.9 | 6.43 | 1.25 | 0.94 | 3.9 | 4.31 | 11.9 | 14.8 | 3.6
13 | CCCN(CCS(C)(=O)=O)Cc1ccc(-c2ccc3ncnc(Nc4ccc(OCc5cccc(F)c5)c(Cl)c4)c3c2)o1 | 8.75 | -1 | 3.75 | -2.13 | -0.4 | 2.56 | 2.25 | 5.97 | 5.71 | 4.71
14 | CC1=C(C(=O)Nc2cc(Cl)c3[nH]ncc3c2)C(c2ccc(C(F)(F)F)cc2)CC(=O)N1 (configuration not stated) | 4.57 | 1.19 | 1.94 | -2.83 | -2.1 | 2.24 | 2.48 | 8.02 | 6.71 | 1.63
15 | CCn1c(-c2nonc2N)nc2cnc(Oc3cccc(NC(=O)c4ccc(N(C)C)cc4)c3)cc21 | 0.52 | -1.54 | -0.4 | -2.08 | -3.39 | 2.26 | 4.01 | 4.68 | -0.31 | 5.07
16 | CCn1c(-c2nonc2N)nc2c(C#CC(C)(C)O)ncc(OC3CCNCC3)c21 | 1.16 | 1.78 | 0.14 | 1.52 | 0.34 | 1.03 | 3.69 | 4.06 | 6.59 | -2.87
17 | CS(=O)(=O)CCNCc1coc(-c2ccc3ncnc(Nc4ccc(OCc5ccccc5)cc4)c3c2)c1 | 10.3 | -2.4 | 4.59 | 2.56 | 0.15 | 7.79 | 5.01 | 8.01 | 5.86 | 3.86
18 | NC(=O)c1sc(-n2cnc3ccc(C(F)(F)F)cc32)cc1OCc1ccccc1Br | 4.07 | -0.44 | 3.88 | -2.06 | -1.67 | 2.19 | 5.58 | 10.1 | 8.59 | 5.67
19 | CC(=O)Nc1cccc(C#Cc2cncnc2Nc2ccc(OCc3cccc(F)c3)c(Cl)c2)c1 |  |  |  | 4.33 | 2.42 | 4.65 | 3.23 | 8.19 | 0.69 | 6.52
20 | CN(C)CCOc1ccc(-c2nc(-c3ccncc3)c(-c3ccc4c(c3)CC/C4=N\O)[nH]2)cc1 | 2.29 | 2.36 | 6.66 | 1.49 | 0.74 | 2.42 | 3.57 | 6.96 | 9.28 | 5.22
